From ChEMBL document CHEMBL2218924, “A broad activity screen in support of a chemogenomic map for kinase signalling research and drug discovery” (Biochem J, 2013) come the findings set out here.

The target of test [1] is Serine/threonine-protein kinase PLK3 (Homo sapiens) (UniProt Q9H4B4). Particulars: at 1 µM; call rule not given here.
Test [2] has the same target. Particulars: at 10 µM.
The target in test [3] is T1, cAMP-dependent protein kinase catalytic subunit PRKX (Homo sapiens) (UniProt P51817).
T1 sequence (whole entry): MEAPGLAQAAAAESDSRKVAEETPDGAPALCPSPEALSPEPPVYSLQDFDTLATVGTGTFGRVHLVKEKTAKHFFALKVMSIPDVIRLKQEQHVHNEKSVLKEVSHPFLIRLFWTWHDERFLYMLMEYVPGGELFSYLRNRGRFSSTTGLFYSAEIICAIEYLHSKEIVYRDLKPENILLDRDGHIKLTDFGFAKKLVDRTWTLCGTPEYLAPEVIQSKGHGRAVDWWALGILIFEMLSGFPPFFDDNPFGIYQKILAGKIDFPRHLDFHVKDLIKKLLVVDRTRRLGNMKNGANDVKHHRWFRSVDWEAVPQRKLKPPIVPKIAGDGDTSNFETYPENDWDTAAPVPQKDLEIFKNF
The conditions noted are these: at 1 µM.

The target in test [4] is T1, cAMP-dependent protein kinase catalytic subunit PRKX (Homo sapiens). Particulars: at 10 µM.
In test [5] the target is Protein-tyrosine kinase 2-beta (Homo sapiens) (UniProt Q14289). Particulars: at 1 µM.
Test [6] shares this target. Particulars: at 10 µM.
Test [7] concerns the target Receptor-interacting serine/threonine-protein kinase 2 (Homo sapiens) (UniProt O43353). The conditions noted are these: at 1 µM.
For test [8] the target is unchanged. The conditions noted are these: at 10 µM.
In test [9] the target is Rho-associated protein kinase 1 (Homo sapiens) (UniProt Q13464). The conditions noted are these: at 1 µM.
Test [10] shares this target. Particulars: at 10 µM.
For test [11], the target named is Rho-associated protein kinase 2 (Homo sapiens) (UniProt O75116). The conditions noted are these: at 1 µM.
Test [12] has the same target. The conditions noted are these: at 10 µM.
Test [13] deals with Proto-oncogene tyrosine-protein kinase receptor Ret (Homo sapiens) (UniProt P07949). Particulars: at 1 µM.
For test [14] the target is unchanged. Particulars: at 10 µM.
Test [15] addresses Macrophage-stimulating protein receptor (Homo sapiens) (UniProt Q04912). The conditions noted are these: at 1 µM.
Test [16] shares this target. Particulars: at 10 µM.
In test [17] the target is Proto-oncogene tyrosine-protein kinase ROS (Homo sapiens) (UniProt P08922). Particulars: at 1 µM.
Test [18] has the same target. The conditions noted are these: at 10 µM.
The target of test [19] is T2, Tyrosine-protein kinase receptor TYRO3 (Homo sapiens) (UniProt Q06418).
T2 sequence (whole entry): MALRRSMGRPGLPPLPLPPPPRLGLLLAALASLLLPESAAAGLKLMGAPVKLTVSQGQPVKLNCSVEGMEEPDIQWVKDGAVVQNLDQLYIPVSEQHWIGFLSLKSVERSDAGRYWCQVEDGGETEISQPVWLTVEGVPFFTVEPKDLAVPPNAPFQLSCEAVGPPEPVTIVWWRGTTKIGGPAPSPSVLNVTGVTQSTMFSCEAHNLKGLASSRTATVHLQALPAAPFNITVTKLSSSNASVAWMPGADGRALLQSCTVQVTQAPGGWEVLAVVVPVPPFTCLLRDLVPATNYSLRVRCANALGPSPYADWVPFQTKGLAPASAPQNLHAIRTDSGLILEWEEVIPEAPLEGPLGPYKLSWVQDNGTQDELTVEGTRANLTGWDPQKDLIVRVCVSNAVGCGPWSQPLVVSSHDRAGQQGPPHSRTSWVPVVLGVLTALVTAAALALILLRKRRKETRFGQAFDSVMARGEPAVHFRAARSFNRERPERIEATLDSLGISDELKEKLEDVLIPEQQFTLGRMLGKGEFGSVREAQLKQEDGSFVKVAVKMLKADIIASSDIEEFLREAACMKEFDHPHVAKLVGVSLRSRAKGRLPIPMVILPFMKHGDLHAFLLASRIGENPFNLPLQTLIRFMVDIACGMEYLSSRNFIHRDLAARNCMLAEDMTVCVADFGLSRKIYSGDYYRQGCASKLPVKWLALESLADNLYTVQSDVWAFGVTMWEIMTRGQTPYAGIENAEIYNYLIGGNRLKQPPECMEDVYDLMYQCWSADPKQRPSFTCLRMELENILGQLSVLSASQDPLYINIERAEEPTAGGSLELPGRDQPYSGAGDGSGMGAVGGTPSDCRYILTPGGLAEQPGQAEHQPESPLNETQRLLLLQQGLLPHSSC
The conditions noted are these: at 1 µM.

Test [20] has as its target T2, Tyrosine-protein kinase receptor TYRO3 (Homo sapiens). The conditions noted are these: at 10 µM.

Chain of Proto-oncogene tyrosine-protein kinase receptor Ret (Homo sapiens) (P07949 whole entry): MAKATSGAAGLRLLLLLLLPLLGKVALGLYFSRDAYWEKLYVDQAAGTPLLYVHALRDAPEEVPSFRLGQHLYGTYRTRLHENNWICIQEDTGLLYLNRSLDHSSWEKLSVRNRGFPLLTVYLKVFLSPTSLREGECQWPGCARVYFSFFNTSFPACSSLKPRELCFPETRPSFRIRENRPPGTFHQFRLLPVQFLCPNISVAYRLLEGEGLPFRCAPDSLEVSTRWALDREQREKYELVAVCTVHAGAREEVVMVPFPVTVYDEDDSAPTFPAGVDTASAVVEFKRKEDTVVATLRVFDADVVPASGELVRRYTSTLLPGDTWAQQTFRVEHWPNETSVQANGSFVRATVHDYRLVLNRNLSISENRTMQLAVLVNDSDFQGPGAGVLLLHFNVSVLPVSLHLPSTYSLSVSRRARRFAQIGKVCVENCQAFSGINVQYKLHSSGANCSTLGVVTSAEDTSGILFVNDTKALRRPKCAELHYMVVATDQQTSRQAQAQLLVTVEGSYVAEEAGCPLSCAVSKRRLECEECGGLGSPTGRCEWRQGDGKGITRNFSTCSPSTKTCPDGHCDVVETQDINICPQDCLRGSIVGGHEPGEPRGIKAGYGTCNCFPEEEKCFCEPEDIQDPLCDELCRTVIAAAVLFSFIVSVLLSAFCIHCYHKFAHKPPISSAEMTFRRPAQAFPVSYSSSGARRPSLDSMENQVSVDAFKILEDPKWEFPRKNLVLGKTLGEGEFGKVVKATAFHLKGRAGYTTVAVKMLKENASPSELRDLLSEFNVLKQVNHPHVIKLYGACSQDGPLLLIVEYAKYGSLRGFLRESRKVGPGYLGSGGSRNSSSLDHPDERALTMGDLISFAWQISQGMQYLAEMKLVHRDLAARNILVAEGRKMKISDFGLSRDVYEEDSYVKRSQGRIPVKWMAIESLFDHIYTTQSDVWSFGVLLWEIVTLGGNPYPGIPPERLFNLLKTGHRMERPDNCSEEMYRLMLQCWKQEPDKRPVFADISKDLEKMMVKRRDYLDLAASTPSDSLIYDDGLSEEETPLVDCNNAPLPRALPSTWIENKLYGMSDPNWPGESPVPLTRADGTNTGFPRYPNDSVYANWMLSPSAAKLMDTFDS
Chain of Macrophage-stimulating protein receptor (Homo sapiens) (Q04912 25-304 limits assumed): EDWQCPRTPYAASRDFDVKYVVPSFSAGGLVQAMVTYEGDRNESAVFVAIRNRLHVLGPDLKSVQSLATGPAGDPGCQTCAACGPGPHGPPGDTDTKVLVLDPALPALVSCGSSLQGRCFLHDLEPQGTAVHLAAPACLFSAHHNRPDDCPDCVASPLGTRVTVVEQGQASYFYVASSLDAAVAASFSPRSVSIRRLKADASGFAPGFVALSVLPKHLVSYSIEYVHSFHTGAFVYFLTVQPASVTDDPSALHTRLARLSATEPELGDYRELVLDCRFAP
Chain of Macrophage-stimulating protein receptor (Homo sapiens) (Q04912 310-1400 limits assumed): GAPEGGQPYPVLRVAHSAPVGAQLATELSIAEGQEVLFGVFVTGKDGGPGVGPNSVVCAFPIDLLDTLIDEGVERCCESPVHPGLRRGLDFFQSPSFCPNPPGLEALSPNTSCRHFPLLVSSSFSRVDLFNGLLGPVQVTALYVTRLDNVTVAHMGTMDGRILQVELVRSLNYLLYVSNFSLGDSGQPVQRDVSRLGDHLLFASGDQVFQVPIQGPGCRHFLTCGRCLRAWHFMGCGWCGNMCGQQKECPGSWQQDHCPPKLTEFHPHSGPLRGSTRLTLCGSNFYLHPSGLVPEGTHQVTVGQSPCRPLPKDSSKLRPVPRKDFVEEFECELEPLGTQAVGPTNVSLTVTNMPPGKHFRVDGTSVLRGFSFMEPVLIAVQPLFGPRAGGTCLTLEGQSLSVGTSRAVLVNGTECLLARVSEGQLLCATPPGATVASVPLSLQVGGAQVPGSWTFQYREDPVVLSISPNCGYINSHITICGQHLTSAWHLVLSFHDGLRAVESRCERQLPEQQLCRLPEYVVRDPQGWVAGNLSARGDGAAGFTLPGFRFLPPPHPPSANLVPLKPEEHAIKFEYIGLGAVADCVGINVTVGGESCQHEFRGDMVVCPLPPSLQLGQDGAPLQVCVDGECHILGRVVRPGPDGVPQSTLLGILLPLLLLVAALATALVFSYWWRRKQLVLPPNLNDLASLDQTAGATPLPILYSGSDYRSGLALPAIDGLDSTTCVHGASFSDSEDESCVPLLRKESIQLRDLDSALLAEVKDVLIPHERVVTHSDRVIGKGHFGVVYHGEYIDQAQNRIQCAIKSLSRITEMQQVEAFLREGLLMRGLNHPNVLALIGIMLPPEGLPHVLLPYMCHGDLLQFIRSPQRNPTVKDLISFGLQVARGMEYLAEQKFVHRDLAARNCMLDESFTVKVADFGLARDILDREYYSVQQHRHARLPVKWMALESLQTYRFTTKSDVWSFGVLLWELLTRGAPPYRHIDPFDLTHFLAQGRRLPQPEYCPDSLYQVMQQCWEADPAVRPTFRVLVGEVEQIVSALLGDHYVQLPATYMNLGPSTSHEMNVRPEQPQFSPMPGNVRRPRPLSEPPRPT
Chain of Serine/threonine-protein kinase PLK3 (Homo sapiens) (Q9H4B4 whole entry, looked up): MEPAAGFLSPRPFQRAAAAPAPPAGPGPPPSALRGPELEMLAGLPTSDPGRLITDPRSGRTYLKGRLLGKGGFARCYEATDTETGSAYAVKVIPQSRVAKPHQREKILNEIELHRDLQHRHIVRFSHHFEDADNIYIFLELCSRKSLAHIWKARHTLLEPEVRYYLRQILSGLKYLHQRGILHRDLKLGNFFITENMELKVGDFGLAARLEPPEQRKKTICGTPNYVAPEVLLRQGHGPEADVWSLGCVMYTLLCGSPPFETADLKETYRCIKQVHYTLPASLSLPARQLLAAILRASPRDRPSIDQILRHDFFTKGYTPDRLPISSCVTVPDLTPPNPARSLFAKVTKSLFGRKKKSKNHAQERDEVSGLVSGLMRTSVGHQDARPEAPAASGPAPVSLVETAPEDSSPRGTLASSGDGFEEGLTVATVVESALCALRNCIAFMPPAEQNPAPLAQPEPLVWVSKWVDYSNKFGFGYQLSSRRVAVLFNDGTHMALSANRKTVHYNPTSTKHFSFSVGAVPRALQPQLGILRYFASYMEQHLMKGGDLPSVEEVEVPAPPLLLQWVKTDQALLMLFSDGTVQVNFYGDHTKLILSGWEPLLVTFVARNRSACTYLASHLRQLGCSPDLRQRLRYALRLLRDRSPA
Chain of Protein-tyrosine kinase 2-beta (Homo sapiens) (Q14289 whole entry, looked up): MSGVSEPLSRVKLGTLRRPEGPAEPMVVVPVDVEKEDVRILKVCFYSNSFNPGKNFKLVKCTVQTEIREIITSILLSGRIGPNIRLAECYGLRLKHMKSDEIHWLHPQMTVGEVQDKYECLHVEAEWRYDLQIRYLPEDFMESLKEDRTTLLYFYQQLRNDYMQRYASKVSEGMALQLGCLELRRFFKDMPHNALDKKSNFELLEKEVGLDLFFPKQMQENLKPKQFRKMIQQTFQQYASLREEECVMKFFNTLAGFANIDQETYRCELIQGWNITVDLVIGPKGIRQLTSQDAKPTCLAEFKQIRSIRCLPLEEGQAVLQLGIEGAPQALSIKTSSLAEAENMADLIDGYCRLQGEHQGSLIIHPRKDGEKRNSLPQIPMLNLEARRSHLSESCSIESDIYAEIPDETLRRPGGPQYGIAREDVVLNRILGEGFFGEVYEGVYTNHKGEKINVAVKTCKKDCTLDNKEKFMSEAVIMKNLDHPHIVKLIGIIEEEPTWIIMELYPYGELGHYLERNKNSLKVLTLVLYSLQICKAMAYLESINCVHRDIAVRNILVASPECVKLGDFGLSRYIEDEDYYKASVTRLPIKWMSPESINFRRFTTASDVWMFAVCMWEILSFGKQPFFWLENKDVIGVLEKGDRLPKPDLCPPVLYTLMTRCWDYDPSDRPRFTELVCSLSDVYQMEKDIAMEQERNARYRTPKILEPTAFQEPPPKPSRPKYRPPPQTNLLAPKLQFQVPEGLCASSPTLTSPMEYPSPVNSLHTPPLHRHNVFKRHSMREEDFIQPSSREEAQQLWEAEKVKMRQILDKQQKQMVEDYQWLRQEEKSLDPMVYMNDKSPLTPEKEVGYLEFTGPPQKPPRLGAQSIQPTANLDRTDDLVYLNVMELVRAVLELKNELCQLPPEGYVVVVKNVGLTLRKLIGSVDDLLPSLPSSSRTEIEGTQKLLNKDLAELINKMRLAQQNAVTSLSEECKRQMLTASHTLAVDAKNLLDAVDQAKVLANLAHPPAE
Chain of Receptor-interacting serine/threonine-protein kinase 2 (Homo sapiens) (O43353 whole entry): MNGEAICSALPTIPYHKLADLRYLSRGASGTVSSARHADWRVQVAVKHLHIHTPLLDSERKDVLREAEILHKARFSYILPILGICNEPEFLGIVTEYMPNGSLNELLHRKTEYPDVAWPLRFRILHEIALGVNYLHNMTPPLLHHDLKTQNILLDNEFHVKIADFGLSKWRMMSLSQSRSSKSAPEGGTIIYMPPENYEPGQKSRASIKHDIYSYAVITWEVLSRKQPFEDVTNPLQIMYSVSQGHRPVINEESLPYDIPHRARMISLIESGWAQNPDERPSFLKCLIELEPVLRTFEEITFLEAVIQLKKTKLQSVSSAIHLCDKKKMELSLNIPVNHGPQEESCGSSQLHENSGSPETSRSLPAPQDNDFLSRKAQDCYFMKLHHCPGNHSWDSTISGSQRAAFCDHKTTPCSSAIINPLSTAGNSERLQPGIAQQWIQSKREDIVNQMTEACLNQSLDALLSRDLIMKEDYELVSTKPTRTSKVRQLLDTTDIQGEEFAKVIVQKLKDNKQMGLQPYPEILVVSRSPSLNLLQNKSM

Turning to `CN(C)c1ccc(/C=C2\C(=O)Nc3ccccc32)cc1`, the residual activity was 94% (inactive) in test [1]; 88% in test [2]; 92% in test [3]; 66% in [4]; 103% in [5]; 47% in test [6]. In addition, the residual activity was 103% in [7]; 83% in test [8]; 132% in [9]; 123% in test [10]; 112% in test [11]; 38% in test [12]. Besides, the residual activity in test [13] was determined as 66%; in test [14], 32%; in test [15] it was 91%; in test [16] it was 92%; in [17], 106%; in [18], 103%. Besides, the values for the residual activity in [19] and in test [20] were 100% and 99%, respectively.

As for `Cc1ccc(S(=O)(=O)/C=C/C#N)cc1`, the residual activity in [1] was 103% (inactive); in test [2], 97%; in test [3], 91%; in test [4], 101%; in test [5], 102%; in test [6], 104%. Further, the residual activity in test [7] is 88%; in test [8] it was 88%; in test [9], 119%; in test [10], 106%; in test [11], 89%; in test [12] it was 93%. Further, the residual activity amounted to 115% in test [13]; 90% in [14]; 80% in [15]; 91% in test [16]; 104% in test [17]; 92% in test [18]. Besides, the residual activity was 107% in test [19] and 99% in test [20].

For `O=C(Nc1cccc(Nc2nccc(Nc3cccc(C(F)(F)F)c3)n2)c1)C1CC1`, the residual activity was 73% (inactive) in test [1]; 88% in test [2]; 103% in test [3]; 51% in test [4]; 55% in test [5]; 12% in test [6]. Besides, the residual activity in test [7] came out at 69%; in [8] it was 71%; in test [9], 106%; in test [10], 127%; in test [11] it was 108%; in test [12] it was 88%. The residual activity in test [13] is 74%; in [14], 81%; in test [15], 93%; in [16], 38%; in test [17], 102%; in test [18], 68%. Moreover, the residual activity was found to be 70% in test [19] and 89% in [20].

For `Oc1n[nH]c2nnc(-c3c(-c4ccccc4)nn4ccccc34)cc12`, the residual activity in test [1] was 96% (inactive); in [2], 89%; in test [3], 86%; in test [4], 81%; in [5], 102%; in test [6], 88%. The residual activity amounted to 87% in [7]; 85% in [8]; 121% in [9]; 104% in test [10]; 83% in test [11]; 91% in [12]. Besides, the residual activity stood at 102% in test [13]; 80% in test [14]; 70% in test [15]; 53% in test [16]; 91% in test [17]; 87% in test [18]. Also, the residual activity in test [19] was found to be 109%; in test [20] it was 97%.

Consider `O=C(O)c1ccc2c3c1cccc3c(=O)n1c3ccccc3nc21`, for which the residual activity in test [1] was 106% (inactive); in test [2] it was 98%; in [3] it was 84%; in test [4], 68%; in test [5] it was 88%; in test [6] it was 42%. For the same molecule, the residual activity in [7] was 96%; in test [8], 82%; in test [9], 113%; in [10] it was 80%; in test [11], 119%; in test [12], 107%. In addition, the residual activity in test [13] worked out at 97%; in test [14], 61%; in test [15], 106%; in test [16], 109%; in test [17] it was 109%; in [18], 101%. The residual activity amounted to 98% in [19] and 88% in [20].

In the case of `Cn1cnc2cc3c(Nc4cccc(Br)c4)ncnc3cc21`, the residual activity in test [1] was 95% (inactive); in [2], 92%; in test [3] it was 108%; in test [4] it was 110%; in [5], 119%; in test [6] it was 77%. In addition, the residual activity came out at 26% in test [7]; 20% in test [8]; 104% in [9]; 110% in test [10]; 93% in test [11]; 81% in test [12]. Also, the residual activity in test [13] was 66%; in [14] it was 65%; in test [15], 88%; in test [16], 64%; in test [17] it was 91%; in test [18], 98%. The residual activity in [19] stood at 59%; in test [20], 53%.
